The values below come from PubChem BioAssay.

The nature of experiment [1]: circadian clock period modulators, cell-based, LOPAC library, luminescence reporter (AID 2774).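 Also: values are relative to mean of DMSO wells on each plate.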 The settings on record: circadian reporter cells, at 7 µM, actives lie on both sides.
Experiment [2] concerns Hepatitis C virus NS3 helicase. Kind of experiment: HCV NS3 helicase inhibitors, primary screen, biochemical, fluorescence polarization, LOPAC1280 library (AID 687035; in the data active = inhibition above about 37%). The settings on record: Purified HCV NS3 helicase, Cy5-dT15 ssDNA binding fluorescence polarization; stronger effect = higher value; concentration not given here.
Experiment [3] is described as follows: Cy5 fluorescence quenching or enhancement artefacts, artefact control for HCV NS3 helicase inhibitor project, biochemical, LOPAC1280 (AID 687037). The settings on record: Cy5-DNA-NS3h complex fluorescence interference counterscreen. In general terms: Counterscreens check selectivity or assay interference.
In experiment [4] the test system is Aerobactin synthetase IucA (Klebsiella pneumoniae, hypervirulent). The experiment is described as follows: IucA enzyme inhibition, biochemical, LOPAC library, absorbance readout (AID 1346212).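 Also: 100% = no compound wells and 0% = no enzyme wells.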 The settings on record: IucA enzyme assay, absorbance (OD) readout; stronger effect = lower value;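 tested at 8 µM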.
Experiment [5] is described as follows: sensitizers of A549 cells to miR-34 induction, primary screen, imaging, A549 dox-inducible miR-34, nuclei and caspase counts (AID 1347080;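 active = compounds whose cell count with miR-34 switched on is under 0.7 times the count with it off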). The settings on record: A549 miR-34 inducible, Hoechst nuclei count, 48 h.
Experiment [6] in a line: phospholipid biosynthesis inhibitors in animal cells, primary screen, cell-based, LOPAC library, screen 4 (AID 1347384). The settings on record: phospholipid biosynthesis inhibition screen, at 10 µM.
Experiment [7] is described as follows: viability rescue of complex I mutant cybrids, primary screen, cell-based, galactose medium, ATP luminescence (AID 1645843;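 active = z-score of at least 1.8 in each of two replicates, scored against plate mean and spread of sample wells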;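 also: positive z means more ATP and so rescue of galactose-driven cybrid death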). The settings on record: complex I mutant cybrid cells, 72 h, stronger effect = higher value.
The nature of experiment [8]: hESC survival regulators, cell-based (AID 493140).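 Also: cells exposed to compounds for four days before counting.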 The settings on record: human embryonic stem cell survival screen; stronger effect = higher value.
The nature of experiment [9]: inhibitors of Cryptococcus chitosan production, flow cytometry, Cibacron Brilliant Red staining (AID 1347148).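 Also: compound exposure lasted three days at 37 degrees C.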 The settings on record: Cryptococcus neoformans chitosan, stronger effect = lower value; at 10 µM unless noted. A general note: A flow cytometer gives signals particle by particle.
The nature of experiment [10]: liver-stage malaria parasite growth inhibition, primary screen, cell-based, HepG2, luciferase luminescence, HepG2 viability (AID 624349; in the data active = parasite load remaining mostly below about 12%, no sharp cut-off; inactive = mostly above about 10%;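 also: 100% = mean of DMSO negative control wells on the same plate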). The settings on record: P. berghei liver stage in HepG2, luciferase luminescence, concentration not given here; parasite load remaining: stronger effect = lower value; viability: measured here: HepG2 viability without parasites.
Where [11] appears, read: measured here: relative caspase fold change +Dox/-Dox.
Where [12] appears, read: measured here: total cells with miR-34 induction, stronger effect = lower value.
[13] abbreviates: measured here: total cells without miR-34 induction.

By inhibition is commonly meant the change of the read-out against control, counted positive when it falls. The remaining activity is the signal under treatment as a percentage of the control signal. By viability is commonly meant a read-out of living cells in per cent, often relative to untreated cells.

Calls of active or inactive are those of the source. Unless noted, no rule for the calls is given here.

For `CCCN1CCC[C@H](c2cccc(O)c2)C1`, the period change in experiment [1] is -0.035 h (inactive). Further, in experiment [2], the inhibition is -3% (inactive). Also, the fluorescence ratio (interference) in [3] is 1 (inactive). Also, in [4], the remaining activity was 98.7% (inactive). The fold change in experiment [5] (stronger effect = lower value) was 1 (inactive); in experiment [5] (setting [11]) it was 1.94. The cell count in [5] (setting [12]) was 9710; in experiment [5] (setting [13]), 9700. The result in experiment [6] was inactive. For the same compound, the z-score in experiment [7] was 0.32 (inactive).
With `N#C/C(=C\c1ccc(O)c(O)c1)C(N)=S`, the survival in experiment [8] was 132 (inactive). Further, in experiment [4], the remaining activity was 89.1% (inactive). For the same compound, the fold change in experiment [5] (stronger effect = lower value) was 0.909 (inactive); in [5] (setting [11]), 1.22. The cell count in [5] (setting [12]) was 4790; in experiment [5] (setting [13]), 5270. Moreover, the fold fluorescence in [9] was 5.68 [at 227 µM] (inactive).
For `CCn1cnc2c(Nc3cccc(Cl)c3)nc(N[C@@H]3CCCC[C@@H]3N)nc21`, the period change in [1] was 0.275 h (inactive). Also, in experiment [10], the parasite load remaining is 33.4% (inactive). In experiment [10], the viability stood at 108%. The inhibition in experiment [2] was -2% (inactive). The fluorescence ratio (interference) in experiment [3] was 0.9 (inactive). For the same compound, the remaining activity in [4] is 98.9% (inactive). Also, the fold change was 0.982 (inactive) in experiment [5] (stronger effect = lower value) and 0.968 in [5] (setting [11]). For the same compound, the results for the cell count in experiment [5] (setting [12]) and in [5] (setting [13]) were 797 and 812, respectively. Besides, in experiment [6], the result was inactive. For the same compound, the z-score in [7] was -1.48 (inactive).
In the case of `C#CCN[C@H](C)Cc1ccccc1`, the period change in experiment [1] was -0.015 h (inactive). For the same compound, the inhibition in experiment [2] is -2% (inactive). In addition, the fluorescence ratio (interference) in experiment [3] is 1 (inactive). In addition, the remaining activity in experiment [4] was 82% (inactive). In addition, the fold change in experiment [5] (stronger effect = lower value) is 0.962 (inactive); in experiment [5] (setting [11]), 1.51. Further, the cell count is 9640 in [5] (setting [12]) and 10000 in [5] (setting [13]). Besides, the outcome in experiment [6] was inactive. In addition, the z-score in experiment [7] is 0.54 (inactive).
`CC(C)NP(=O)(NC(C)C)OP(=O)(NC(C)C)NC(C)C`: the period change in experiment [1] is 0.055 h (inactive). For the same compound, in experiment [2], the inhibition was -5% (inactive). Also, the fluorescence ratio (interference) in experiment [3] was 1 (inactive). Also, the remaining activity in experiment [4] is 90.6% (inactive). Besides, the fold change was 0.945 (inactive) in experiment [5] (stronger effect = lower value) and 1.32 in experiment [5] (setting [11]). For the same compound, the cell count was 9680 in [5] (setting [12]) and 10200 in [5] (setting [13]). Also, the compound was classed as inactive in experiment [6]. Also, the z-score in [7] is 0.25 (inactive).
With `C[C@H](N)CN1CCc2ccc(Br)cc21`, the period change in experiment [1] is 0.205 h (inactive). In addition, in [2], the inhibition was -3% (inactive). The fluorescence ratio (interference) in experiment [3] was 1 (inactive). In [4], the remaining activity is 115% (inactive). Moreover, the fold change is 1.19 (inactive) in experiment [5] (stronger effect = lower value) and 0.954 in experiment [5] (setting [11]). The values for the cell count in [5] (setting [12]) and in experiment [5] (setting [13]) were 9010 and 7600, respectively. Moreover, the outcome in experiment [6] was inactive. Also, the z-score in experiment [7] was -0.65 (inactive).
As for `Cn1cnc(CCN)c1`, the period change in [1] is -0.12 h (inactive). The inhibition in [2] is -3% (inactive). For the same compound, in experiment [3], the fluorescence ratio (interference) is 1 (inactive). Also, the remaining activity in [4] is 125% (inactive). Besides, the fold change in experiment [5] (stronger effect = lower value) was 1.08 (inactive); in [5] (setting [11]), 1.18. The cell count in experiment [5] (setting [12]) came to 11400; in experiment [5] (setting [13]), 10500. In experiment [6], the compound was classed as inactive. In addition, the z-score in experiment [7] was 0.51 (inactive).
